Data reported in PubChem BioAssay (NCATS).
Unmarked numbers belong to inactive results. Records with an inconclusive call do not appear. Where a call stands in place of a potency, no number is given. Calls of active or inactive are those of the source. Calls come from the whole dose curve; as a rule, active = well fitted curve in the direction sought with a large enough effect; inconclusive = small, poorly fitted or top-dose-only effect, or another doubt; inactive = no such curve, though single readings can be large; an effect the other way counts as inactive or inconclusive. Where a SMILES comes first, the peptide text is derived from it. [ ]: non-standard residue; d: D form. ξ: configuration not given here. ξPhe(βξ-Me) = CC(c1ccccc1)C(N)C(=O)O; ξLac(3-iPr) = CC(C)CC(O)C(=O)O; NMeV = CN[CH](C(=O)O)C(C)C; GABA = NCCCC(=O)O; βAla = NCCC(=O)O

Experiments:
[1] = biological target: Glutathione peroxidase 1 (Homo sapiens) (UniProt P07203); assay: Primary qHTS Assay for Inhibitors of Recombinant Selenoprotein Glutathione Peroxidase 1 (GPX1) (AID 1845191); note: nearly all actives have a fitted effect of over 65% in size; note: potency is the fitted concentration of half-maximal effect
Sequence of Glutathione peroxidase 1 (Homo sapiens) (P07203 whole entry, looked up): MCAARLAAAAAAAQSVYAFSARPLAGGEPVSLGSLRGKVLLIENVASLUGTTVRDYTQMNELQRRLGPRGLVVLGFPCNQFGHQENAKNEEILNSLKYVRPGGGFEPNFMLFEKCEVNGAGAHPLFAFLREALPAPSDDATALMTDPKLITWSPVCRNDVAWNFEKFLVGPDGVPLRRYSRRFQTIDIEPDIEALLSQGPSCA
Outline: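 NADPH consumption tracked by fluorescence at 340/450 nm between t=0 and t=15 min, room temperature. Final mix: 10 nM GPX1, 100 nM glutathione reductase, 1 mM GSH, 0.5 mM NADPH, 0.5 mM cumene hydroperoxide, 0.01% BSA; 30 min compound–enzyme preincubation.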

[2] = biological target: Phospholipid hydroperoxide glutathione peroxidase GPX4 (Homo sapiens) (UniProt P36969); assay: Primary qHTS Assay for Inhibitors of Recombinant Selenoprotein Glutathione Peroxidase 4 (GPX4) (AID 1845192); note: nearly all actives have a fitted effect of over 65% in size
Sequence of Phospholipid hydroperoxide glutathione peroxidase GPX4 (Homo sapiens) (P36969 whole entry, looked up): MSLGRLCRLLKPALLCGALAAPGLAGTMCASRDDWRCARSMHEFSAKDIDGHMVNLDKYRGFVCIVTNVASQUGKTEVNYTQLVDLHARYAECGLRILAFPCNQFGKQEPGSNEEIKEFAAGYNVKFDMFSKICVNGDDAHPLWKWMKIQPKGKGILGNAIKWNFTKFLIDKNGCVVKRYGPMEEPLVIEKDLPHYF
Outline: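 NADPH consumption followed by fluorescence at 340/450 nm, t=0 and after 15 min at room temperature. Reaction started with cumene hydroperoxide (0.5 mM final) after 30 min compound–GPX4 preincubation; final 200 nM GPX4, 100 nM GR, 1 mM GSH, 0.5 mM NADPH.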

[3] = biological target: Luciferin 4-monooxygenase (Photinus pyralis) (UniProt P08659); assay: Primary firefly luciferase (FLuc) qHTS assay for identification of artifact compounds. (AID 1845220); note: nearly all actives have a fitted effect of over 60% in size
Outline: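 FLuc 10 nM; luciferin 10 uM; ATP 10 uM; Tris-acetate pH 7.6, Mg-acetate 10 mM; 15 min RT preincubation; 5 min reaction; luminescence.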

[4] = Primary fluorescence-based thiol-reactive (MSTI) qHTS assay for identification of artifact compounds. (AID 1845221); note: nearly all actives have a fitted effect of over 65% in size; note: potency is the fitted concentration of half-maximal effect
Outline: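 One-hour, room-temperature, dark incubation of compound with 4 uM MSTI in PBS (pH 7.4, 2% DMSO) precedes a fluorescence read at 525 nm excitation, 598 nm emission; Hill-equation fitting yields concentration-response values.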

[5] = tested on: Nanoluciferase (engineered Oplophorus gracilirostris luciferase); assay: Primary Nanoluciferase (NLuc) qHTS assay for identification of artifact compounds. (AID 1845222);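 note: NLuc secreted into diluted conditioned medium of S16 cells; series mostly up to about 54 µM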
Outline: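 NLuc from S16 cell medium (1:55) plus test compounds, 15 min, room temperature. Luminescence after Nano-Glo (1:100) addition, 5 min.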

[6] = Primary redox qHTS assay for identification of artifact compounds. (AID 1845223)
Outline: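 Redox-cycling detection via DTT (250 uM final) oxidation coupled to Amplex Red (25 uM)/HRP (250 mU/mL) in HBSS. 15 min preincubation plus 30 min after DTT, room temperature. Ex/Em 525/598 nm; 4-parameter Hill fit against DMSO and 10 uM DA3003.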

SMILES	Potency [1]	Potency [2]	Potency [3]	Potency [4]	Potency [5]	Potency [6]
C=C[C@H]1C(O[C@@H]2O[C@H](CO)[C@@H](O)[C@H](O)[C@H]2O)OC=C2C(=O)N3CCc4c([nH]c5ccccc45)[C@H]3C[C@H]21 (stereo partly drawn)	inactive	inactive	inactive	inactive	inactive	inactive
CC(C)(C)c1ccc(S(=O)(=O)NCc2ccc(C(=O)Nc3cccnc3)cc2)cc1	inactive	inactive	inactive	inactive	inactive	inactive
O=C(CC1C(=O)Nc2ccccc21)OC[C@H]1O[C@@H](OCCc2ccc(O)cc2)[C@H](O)[C@@H](O)[C@@H]1O (stereo partly drawn)	inactive	inactive	inactive	9.22 µM (active)	inactive	inactive
Cn1cc(-c2ccc3nnc(Sc4ccc5nn(C)cc5c4)n3n2)cn1	inactive	inactive	inactive	inactive	inactive	inactive
CC(=O)OC1CC2C3(C)CCC(OC(=O)CC(=O)O)C(C)(C)C3CCC2(C)C2(C)CCC(C3(C)CCC(=O)O3)C12 (stereo not drawn)	inactive	inactive	inactive	inactive	inactive	inactive
Cc1nc2sc(C(=O)NCc3ccncc3)c(N)c2c(C)c1Cl	12.8 µM (active)	inactive	inactive	inactive	inactive	inactive
C/C1=C\C[C@]2(C)C(=O)C(O)=C([C@H](C)CO)[C@H]2C/C=C(\C)[C@@H](O)CC/C(C)=C/CC1	inactive	inactive	inactive	inactive	inactive	inactive
CC1(C)CC[C@]2(C(=O)O[C@@H]3O[C@H](CO)[C@@H](O)[C@H](O)[C@H]3O)CC[C@]3(C)C(=CCC4[C@@]5(C)C[C@@H](O)[C@H](O)[C@](C)(C=O)C5CC[C@]43C)[C@@H]2[C@@H]1O (stereo partly drawn)	inactive	inactive	inactive	3.98 µM (active)	inactive	inactive
C[C@@H]1O[C@@H](OC[C@H]2O[C@@H](OC(CCCCc3ccc(O)cc3)CCc3ccc(O)cc3)[C@H](O)[C@@H](O)[C@@H]2O)[C@H](O)[C@H](O)[C@H]1O (stereo partly drawn)	inactive	inactive	inactive	7.93 µM (active)	inactive	inactive
CC(C)CC1OC(=O)C2CCCN2C(=O)CCNC(=O)C(Cc2ccccc2)NC(=O)C(C(C)C)N(C)C(=O)C(C(C)C)N(C)C1=O (stereo not drawn) (cyclo([ξLac(3-iPr)][NMeV][NMeV]F[βAla]P); configuration not given here)	inactive	inactive	inactive	inactive	inactive	inactive
COc1ccc2nc(S(=O)(=O)Cc3ncc(C)c(OC)c3C)[nH]c2c1	inactive	inactive	inactive	inactive	inactive	inactive
CC1NC(=O)CCCNC(=O)C(Cc2c[nH]c3ccccc23)NC(=O)C(C)NC(=O)C(C(C)C)NC(=O)C(C(C)c2ccccc2)NC(=O)C(C(C)C)NC1=O (stereo not drawn) (cyclo([GABA]AV[ξPhe(βξ-Me)]VAW); configuration not given here)	inactive	inactive	inactive	inactive	inactive	inactive
C/C(=C\CCC1(C)C2CCC(C2)C1(C)O)C(=O)O (stereo not drawn)	inactive	inactive	inactive	inactive	inactive	inactive
CCOc1ccc(S(=O)(=O)n2c(C)nc3ccccc32)cc1	inactive	inactive	inactive	inactive	inactive	inactive
CC1(C)CC2C(O)c3cocc3CC(C)(O)C2C1 (stereo not drawn)	inactive	inactive	inactive	inactive	inactive	inactive
CCOc1cc(C(=O)N2CCC(N3CCN(C)CC3)CC2)ccc1Nc1ncc2c(n1)N(C1CCCC1)c1ccccc1C(=O)N2C	inactive	inactive	inactive	inactive	inactive	inactive
COC1/C=C/C(C)(O)C(SCC(N)C(=O)O)CC(=O)OC(C)C(C)CC/C=C/1C (stereo not drawn)	inactive	inactive	inactive	inactive	inactive	inactive
C=CC(C)(O)CC[C@H]1C(=C)CCC2[C@](C)(C(=O)O)CCC[C@@]21C (stereo partly drawn)	inactive	inactive	inactive	inactive	inactive	inactive
